Bioassay records: PubChem, The Scripps Research Institute Molecular Screening Center
NOD2 RIPK2 PPI: blocks binding of human NOD2 to RIPK2; CHO BLA complementation NOD2-RIPK2, CCF4 ratio; hit rate 0.38% among 360,000; O43353; inhibition, % at 4.98 µM; in the data active = inhibition above about 21%;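 also: 0% = vehicle only and 100% = reference blocker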
Target sequence (O43353 whole entry, looked up): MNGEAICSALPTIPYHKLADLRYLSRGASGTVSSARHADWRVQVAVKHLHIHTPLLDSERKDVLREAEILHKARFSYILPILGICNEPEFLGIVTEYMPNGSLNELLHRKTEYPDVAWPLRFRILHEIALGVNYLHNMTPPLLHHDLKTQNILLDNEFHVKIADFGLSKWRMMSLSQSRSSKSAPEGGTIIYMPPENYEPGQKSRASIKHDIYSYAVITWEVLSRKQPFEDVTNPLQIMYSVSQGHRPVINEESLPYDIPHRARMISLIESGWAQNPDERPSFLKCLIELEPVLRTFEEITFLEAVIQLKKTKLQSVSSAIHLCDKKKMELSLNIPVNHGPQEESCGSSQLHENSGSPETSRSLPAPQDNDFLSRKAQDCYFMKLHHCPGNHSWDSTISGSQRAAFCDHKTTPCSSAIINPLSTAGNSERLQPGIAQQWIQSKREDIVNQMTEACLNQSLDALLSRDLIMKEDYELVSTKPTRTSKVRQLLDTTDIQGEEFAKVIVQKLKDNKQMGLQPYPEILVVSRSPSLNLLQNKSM
rCAG RNA binder: binds r(CAG) RNA repeats | r(CAG) RNA repeat, TO-PRO-1 dye displacement fluorescence | inhibition, % at 3 µM | hit rate 1.3% among 370,000;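 active = inhibition above the plate cutoff, the mean of all test compounds on that plate plus 3 SD, cut at about 35% in these data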;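 also: 0% = DMSO alone and 100% = 100 µM mitoxantrone as full dye displacement; higher means more dye released from RNA so lower well fluorescence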
ABHD5-PLIN5 inh: blocks binding of human ABHD5 to perilipin-5 | Split G. princeps luciferase complementation, luminescence, 4 h | Q00G26+Q8WTS1 | hit rate 0.78% among 360,000 | inhibition, % at 4 µM;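 active = inhibition above the mean inhibition across every tested compound plus 3 SD, cut at about 22% in these data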;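 also: 0% = DMSO only wells and the 100% control is not disclosed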
TLR9-MyD88 inh: TLR9-MyD88 interaction inhibition. Q9NR96+Q99836. CHO BLA complementation TLR9-MyD88, CCF4 FRET ratio. inhibition, % at 4.98 µM. hit rate 0.21% among 340,000. AID 504734;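 active = inhibition above the mean over all tested compounds plus 3 SD, cut at about 21% in these data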;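 also: 0% = DMSO only wells and 100% = clavulanate BLA inhibitor control wells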
TLR4 MyD88 comp: blocks binding of human TLR4 to MyD88. O00206+Q99836. HeLa CL3-4 TLR4/MyD88 BLA complementation, FRET ratio. inhibition, % at 8.4 µM. hit rate 0.18% among 200,000. AID 861; in the data active = inhibition above about 25%;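 also: 0% = vehicle and 100% = reference inhibitor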
PRMT1 inh: PRMT1 (human) inhibition, primary screen | recombinant PRMT1, activity-based probe fluorescence polarization | Q99873 | inhibition, % at 2.79 µM | hit rate 1.3% among 370,000 | AID 652257;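 active = inhibition above about 21% made by adding two undisclosed values, limit read from the data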
NOD2-RIPK2 conf: confirmation of human NOD2-RIPK2 interaction inhibitors; shares compounds with NOD2 RIPK2 PPI; CHO cells, NOD2-RIPK2 BLA complementation, CCF4 FRET; inhibition, % at 4.98 µM; hit rate 70% among 1,200; AID 624370;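 active = mean inhibition across replicates above a set limit taken from the earlier primary screen, cut at about 21% in these data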;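 also: 0% = DMSO-only wells and the high end = clavulanate BLA-blocked wells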
NOD2 BLA counter: hits BLA reporter in NOD2-RIPK2 inhibitor counterscreen; shares compounds with NOD2 RIPK2 PPI; CHO BLA reporter, CCF4 FRET ratio; inhibition, % at 4.98 µM; hit rate 57% among 1,200; AID 624371;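 active = mean inhibition above the low-control mean inhibition plus three low-control SD, cut at about 11% in these data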;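 also: 0% = DMSO only wells and 100% = clavulanate high control wells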
rCAG bind conf: r(CAG) RNA repeat binding, confirmation. shares compounds with rCAG RNA binder. TO-PRO-1 dye displacement fluorescence. inhibition, % at 3 µM. hit rate 70% among 4,300. AID 652065;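 active = inhibition above a per-plate cutoff, the mean inhibition of sample wells plus 3 SD, cut at about 35% in these data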;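 also: loss of TO-PRO-1 fluorescence as compound displaces dye from 1x1 AA loop RNA; 0% = DMSO only wells and 100% = 100 µM mitoxantrone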
DNA CAG counter: DNA CAG dye complex inhibition counter-screen. shares compounds with rCAG RNA binder. d(CAG) DNA oligo TO-PRO-1 dye displacement, fluorescence. inhibition, % at 3 µM. hit rate 94% among 4,300;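 active = inhibition above its plate's cutoff, the mean test-well inhibition plus 3 SD, cut at about 4.8% in these data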;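 also: 0% = DNA dye mix with DMSO and 100% = 100 µM mitoxantrone; hits displace the dye from DNA and so lower well fluorescence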
PRMT1 confirm: confirmation of human PRMT1 inhibitors | shares compounds with PRMT1 inh | recombinant His-PRMT1, activity-based probe fluorescence polarization | inhibition, % at 2.79 µM | hit rate 42% among 3,300 | AID 687036;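 active = mean inhibition across replicates above the hit cutoff derived for the earlier primary screen, cut at about 22% in these data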
Starred values were filed as active, the others as inactive; / = no result shown. Sampled rows, rich in hits. Any-hit rate of the full collection: about 3.3%.

SMILES	NOD2 RIPK2 PPI	rCAG RNA binder	ABHD5-PLIN5 inh	TLR9-MyD88 inh	TLR4 MyD88 comp	PRMT1 inh	NOD2-RIPK2 conf	NOD2 BLA counter	rCAG bind conf	DNA CAG counter	PRMT1 confirm
COc1cc(OC)c(C(=O)OCC(=O)Nc2ccc(S(=O)(=O)N3CCOCC3)cc2)cc1OC	2	3	-10	-1	/	-4	/	/	/	/	/
Cc1ccc(C)n1NC(=O)c1ccccc1[N+](=O)[O-]	2	16	4	-17	-7	1	/	/	/	/	/
O=[N+]([O-])c1ccc(NN=Cc2ccc(O)cc2)nc1	4	0	0	11	/	0	/	/	/	/	/
CCCCC1Cc2[nH]c(=S)[nH]c(=O)c2C(c2ccc(Cl)cc2)O1 (centres undefined)	1	9	-4	/	/	7	/	/	/	/	/
COC(=O)c1cc(-c2ccccc2)sc1N	3	8	-3	1	2	11	/	/	/	/	/
NC(=O)CC(NSc1ccccc1[N+](=O)[O-])C(=O)O (centres undefined)	-2	4	-9	-6	9	34*	/	/	/	/	23*
Cc1ccc(S(=O)(=O)SCCCSS(=O)(=O)c2ccc(C)cc2)cc1	36*	3	13	2	/	96*	43*	2	/	/	91*
COc1ccc(CNC(=O)C(C)Sc2nc3ccccc3c(=O)n2CC2CCCO2)cc1 (centres undefined)	2	0	-2	5	/	-1	/	/	/	/	/
COCCNC(=S)N(C)[C@H]1C[C@H]2c3[nH]c4c(-c5ccccc5)cccc4c3CCN2C[C@H]1[C@H](C)O	/	7	/	/	/	2	/	/	/	/	/
Cc1ccc2nc(SCC(=O)N/N=C/c3ccco3)cc(C)c2c1	-9	3	-4	4	-5	0	/	/	/	/	/
C[C@H](NS(=O)(=O)c1ccc2c(c1)OCCCO2)C(=O)N1CCN(Cc2ccc(C#N)cc2)CC1	13	0	-2	0	/	-2	/	/	/	/	/
CC1OC2CC(=O)OC2C2=C1C(=O)c1c(O)cccc1C2=O (centres undefined)	70*	4	101*	/	/	90*	77*	-14	/	/	73*
CCO[C@H]1OC(C(=O)N2CCN(Cc3ccc4c(c3)OCO4)CC2)=C[C@@H](c2csc3ccccc23)[C@@H]1CCCO	23*	1	7	-13	-6	96*	12	-1	/	/	-1
Cc1cc(Br)cn2c(Cc3cccc(F)c3)c(-c3cccc(Cl)c3)nc12	/	13	/	/	/	-2	/	/	/	/	/
CNC(=O)c1nnsc1S(=O)(=O)c1ccc(Cl)cc1	85*	-1	74*	41*	13	78*	80*	9	/	/	72*
COc1cc(OC)cc(C(=O)N[C@H](C(=O)OCC(=O)Nc2cccnc2Cl)C(C)C)c1	-3	-1	-6	-4	/	-2	/	/	/	/	/
Cc1c(C)c2ccc(OCC(=O)N[C@@H](Cc3c[nH]c4ccccc34)C(=O)O)cc2oc1=O	0	18	-2	-5	/	5	/	/	/	/	/
C=CCc1cccc2cc(C(=O)Nc3cccc(C(=O)O)c3)c(=O)oc12	/	1	/	/	/	0	/	/	/	/	/
Cc1ccc(N2C(=O)CC(Sc3nc4ccccc4o3)C2=O)cc1Cl (centres undefined)	9	14	13	-9	5	50*	/	/	/	/	37*
COc1cc([C@@H]2CC=C(C(=O)O)[C@H](c3cccc(Cl)c3)N2S(=O)(=O)c2ccc(C)cc2)cc(OC)c1OC	2	45*	1	3	/	3	/	/	45*	10*	/
CCOC(=O)C(C)N1C(=O)S/C(=C\c2ccc(-c3ccccc3C(=O)O)o2)C1=O (centres undefined)	23*	37*	6	-1	/	29*	12	21*	40*	12*	4
COc1ccc(CC(=O)Nc2ccc(F)c(F)c2F)cc1S(=O)(=O)N1CCOCC1	2	1	-9	2	/	-9	/	/	/	/	/
O=C(CCN1C(=O)S/C(=C/c2ccccc2)C1=O)Nc1ccc(O)c(C(=O)O)c1	-6	56*	14	4	/	12	/	/	40*	14*	/
COc1ccc(C(=O)/C=C/C(=O)N(CC(=O)NC2CCCCC2)Cc2cccs2)c(O)c1	74*	4	70*	18	24	38*	85*	17*	/	/	65*
CCCCCCCCc1nc(=S)[nH][nH]1	-8	-2	-2	-12	10	27*	/	/	/	/	37*
SMILES	NOD2 RIPK2 PPI	rCAG RNA binder	ABHD5-PLIN5 inh	TLR9-MyD88 inh	TLR4 MyD88 comp	PRMT1 inh	NOD2-RIPK2 conf	NOD2 BLA counter	rCAG bind conf	DNA CAG counter	PRMT1 confirm
Nc1ccc2cc3[nH]c4cc(N)ccc4c3nc2c1	39*	-75	-8	11	/	156*	73*	66*	/	/	-41
O=c1c2ccc(F)cc2sn1-c1ccccc1	36*	0	72*	14	/	80*	46*	8	/	/	94*
O=C(CCc1ccccc1)Nc1ccccc1	35*	-4	-3	-11	-4	-1	-2	-1	/	/	/
O=c1oc2ccccc2cc1-c1nc(-c2cccs2)cs1	32*	41*	-5	20	17	-20	43*	51*	12	8.6*	/
CCCC(C(=O)O)n1c(O)c(C=C2N=c3ccccc3=N2)sc1=S (centres undefined)	-4	58*	-6	1	/	26*	/	/	54*	17*	3
CCOC(=O)C1=C(C)NC(SCC(N)=O)=C(C#N)C1c1cccs1 (centres undefined)	4	1	-7	4	-8	-2	/	/	/	/	/
Cc1ccc2[nH]c(=O)c(CN(CCc3ccccc3)C(c3nnnn3Cc3ccco3)C(C)C)cc2c1 (centres undefined)	0	37*	9	-8	/	27*	/	/	12	8.1*	12
O=c1oc2cc(O)ccc2cc1-c1nc2ccccc2o1	57*	-30	-17	/	/	71*	54*	68*	/	/	68*
CCOC(=O)c1c(N/N=C/c2ccncc2)n[nH]c1C	-13	1	0	3	2	-2	/	/	/	/	/
